Experimental data published in ChEMBL document CHEMBL1201862, “PubChem BioAssay data set” (2004).
Screen size: about 54,000 sequences; about 4,800 (8.9%) were called active. Rule as the data show it: active = GI50 up to about 1.1 µM and inactive = higher. The list is a sample of the results. Potency and affinity values are given separately.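 Values below derive from 48-hour exposures of cells grown in 96-well plates, with endpoints linearly interpolated between the two concentrations bracketing the appropriate inhibition level. GI50: concentration for 50% inhibition of growth.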

tested on: RPMI-8226; experiment: NCI tumour cell line growth inhibition, 48 h

Substance | GI50 [µM]
[Bis(aminomethyl)diethylsilane]tetrachloroplatinum(IV), CHEMBL2146203 | 1.62
[Bis(aminomethyl)pentamethylenesilane]tetrachloropaltinum(IV), CHEMBL2146204 | 4.53
[Bis(aminomethyl)tetramethylenesilane]dichloropaltinum(II), CHEMBL2146205 | 9.86
[Bis(aminomethyl)dimethylsilane]tetrachloroplatinum(IV), CHEMBL2146190 | 2.11
mu-(1,7-nanodiamine-N,N')bis-(cis-aminedichloroplatimum (II)), CHEMBL2146215 | 26.2
[Bis(aminomethyl)ethylmethylsilane]tetrachloroplatinum(IV), CHEMBL2146192 | 1.32
[Bis(aminomethyl)tetramethylenesilane]tetrachloropaltinum(IV), CHEMBL2146189 | 1.1
cis-Bis[[(trimethylsilyl)methyl]amino]tetrachloroplatinum(IV), CHEMBL2146191 | 1.94
[Bis(aminomethyl)pentamethylenesilane]dichloropaltinum(II), CHEMBL2146202 | 1.92
CISPLATIN, CHEMBL11359 | 4.29
[Bis(aminomethyl)dimethylsilane]dichloroplatinum (II), CHEMBL2146201 | 12.2
